Laboratory results published in PubChem BioAssay (NCATS).
Where “and” joins values, the source holds several entries; their conditions need not be identical. Identical values can stand only once. Records with an inconclusive call do not appear. Where a call stands in place of a potency, no number is given. Calls of active or inactive are those of the source. Calls follow the shape of the full dose curve.

Key:
[1] = Primary qHTS for inhibitors of SARS-S pseudo-typed particle cell entry (AID 1479145); details: outcome: dose series up to 57.1 µM unless noted; also: nearly all actives have a fitted effect of over 45% in size
[2] = Primary qHTS for Huh7 cytotoxicity: counterscreen for inhibitors of MERS-S pseudotyped particle cell entry (AID 1479147); details: outcome: dose series up to 57.1 µM unless noted
[3] = Primary qHTS for inhibitors of MERS-S pseudo-typed particle cell entry (AID 1479149); details: outcome: dose series up to 57.1 µM unless noted; also: nearly all actives have a fitted effect of over 60% in size
[4] = Primary qHTS for Vero E6 cytotoxicity: counterscreen for inhibitors of SARS-S pseudo-typed particle cell entry (AID 1479150); details: outcome: dose series up to 57.1 µM unless noted
[5] = Cytotoxicity counterscreen for inhibitors of SARS-CoV-2 cell entry (AID 1645845); details: outcome: dose series up to 57.1 µM unless noted; also: nearly all actives have a fitted effect of over 50% in size
Method in brief: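 After a 15 min room-temperature ATPLite 1step step, luminescence reflected ATP remaining in HEK293-ACE2 cells exposed to compound for 1 h plus 48 h at 37 C, with percent activity set by cell and no-cell controls.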

[6] = Primary qHTS to identify inhibitors of SARS-CoV-2 cell entry (AID 1645846); details: SARS-CoV-2 pseudovirus cell entry assay, luminescence; activity change, negative = inhibition: at 57.1 µM (top of the series) unless noted; also: nearly all actives have a fitted effect of over 45% in size
Method in brief: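 HEK293-ACE2 (Expi293F, stable hACE2), 1500 cells/well, o/n 37C; cpd 23 nL pin, 1 h; MLV-PP w/ SARS-CoV-2-S (Wuhan-Hu-1, Δ19 C-term); 48 h 37C; Bright-Glo luminescence; normalized vs S-PP and bald PP.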

Q: For `CCCC[C@H](C)C[C@H](O)/C=C/[C@H]1[C@H](O)CC(=O)[C@@H]1CCCC/C=C/C(=O)O`, which Potency [1] is on record?
A: inactive

Q: What about the Potency [2] of the same molecule?
A: inactive

Q: And the Potency [3]?
A: inactive

Q: What about the Potency [4] of the same molecule?
A: inactive

Q: What about the Potency [5] of the same molecule?
A: inactive

Q: And the activity change, negative = inhibition [6]?
A: -18.9%

Q: What does the source list for `OC(CN1CCCCC1)c1cc(-c2ccccc2)on1` (configuration not stated)?
A: Potency [1]: inactive; Potency [2]: inactive; Potency [3]: inactive; Potency [4]: inactive; Potency [5]: inactive; activity change, negative = inhibition [6]: -15.3%

Q: With `CC(C(=O)O)c1ccc(C2CCCCC2)c2ccccc12` (configuration not stated) as the molecule, how does the Potency [1] read?
A: inactive

Q: What about the Potency [2] of the same molecule?
A: inactive

Q: And the Potency [3]?
A: inactive

Q: What about the Potency [4] of the same molecule?
A: inactive

Q: What about the Potency [5] of the same molecule?
A: inactive

Q: And the activity change, negative = inhibition [6]?
A: -4.82%

Q: What does the source list for `CNC[C@@H]1CC[C@@H](N)[C@@H](O[C@H]2[C@H](O)[C@@H](O[C@H]3OC[C@](C)(O)[C@H](NC)[C@H]3O)[C@H](N)C[C@@H]2N)O1`?
A: Potency [1]: inactive; Potency [2]: inactive; Potency [3]: inactive; Potency [4]: inactive; Potency [5]: inactive; activity change, negative = inhibition [6]: -15.6%

Q: For `O=C(O)CCCN1CCC(O[C@@H](c2ccc(Cl)cc2)c2ccccn2)CC1`, which Potency [1] is on record?
A: inactive

Q: And the Potency [2]?
A: inactive

Q: What about the Potency [3] of the same molecule?
A: inactive

Q: What about the Potency [4] of the same molecule?
A: inactive

Q: And the Potency [5]?
A: inactive

Q: And the activity change, negative = inhibition [6]?
A: -17.2%

Q: What does the source list for `COC(=O)CCC(=O)CN`?
A: Potency [1]: inactive; Potency [2]: inactive; Potency [3]: inactive; Potency [4]: inactive; Potency [5]: inactive; Potency [6]: inactive

Q: With `CC(Oc1ccccc1)C(=O)N[C@@H]1C(=O)N2[C@@H]1SC(C)(C)[C@@H]2C(=O)O` (some centres not stated) as the molecule, how does the Potency [1] read?
A: inactive

Q: And the Potency [2]?
A: inactive

Q: What about the Potency [3] of the same molecule?
A: inactive

Q: What about the Potency [4] of the same molecule?
A: inactive

Q: What about the Potency [5] of the same molecule?
A: inactive

Q: And the activity change, negative = inhibition [6]?
A: -18.1%

Q: Which Potency [1] does the source give for `O=C(O)[C@@H]1CCCN1` here?
A: inactive

Q: What about the Potency [2] of the same molecule?
A: inactive

Q: And the Potency [3]?
A: inactive

Q: And the Potency [4]?
A: inactive

Q: What about the Potency [5] of the same molecule?
A: inactive

Q: And the Potency [6]?
A: inactive

Q: With `CCCCCCCCCCCCCCCCCC(=O)[O][Al]` as the molecule, how does the activity change, negative = inhibition [1] read?
A: -36% [at 5.34 µM] (inactive)

Q: And the activity change, negative = cytotoxicity [2]?
A: -3.61% [at 5.34 µM] (inactive)

Q: What about the outcome [3] of the same molecule?
A: inactive [at 5.34 µM]

Q: What about the activity change, negative = cytotoxicity [4] of the same molecule?
A: -0.388% [at 5.34 µM] (inactive)

Q: What about the activity change, negative = cytotoxicity [5] of the same molecule?
A: 0.759% [at 5.25 µM] (inactive)

Q: What about the outcome [6] of the same molecule?
A: inactive [at 5.25 µM]

Q: With `COc1cccc(N2CCN(C3=Nc4c(F)cccc4[C@H](CC(=O)O)N3c3cc(C(F)(F)F)ccc3OC)CC2)c1` as the molecule, how does the Potency [1] read?
A: inactive

Q: And the Potency [2]?
A: inactive

Q: And the Potency [3]?
A: inactive

Q: And the Potency [4]?
A: inactive

Q: And the Potency [5]?
A: inactive

Q: And the Potency [6]?
A: inactive

Q: For `NC(=O)c1nc(F)c[nH]c1=O`, which Potency [1] is on record?
A: inactive

Q: And the Potency [2]?
A: inactive

Q: And the Potency [3]?
A: inactive

Q: And the Potency [4]?
A: inactive

Q: And the Potency [5]?
A: inactive

Q: What about the activity change, negative = inhibition [6] of the same molecule?
A: -11.1% and -27.4%

Q: With `C[C@]12C=CC(=O)C=C1CCC1C2[C@@H](O)C[C@@]2(C)C1CC[C@]2(O)C(=O)COC(=O)CCC(=O)O` (some centres not stated) as the molecule, how does the Potency [1] read?
A: inactive

Q: What about the Potency [2] of the same molecule?
A: inactive

Q: And the Potency [3]?
A: inactive

Q: What about the Potency [4] of the same molecule?
A: inactive

Q: And the Potency [5]?
A: inactive

Q: What about the activity change, negative = inhibition [6] of the same molecule?
A: -21.3%

Q: Which Potency [1] does the source give for `CO/N=C(\C(=O)N[C@@H]1C(=O)N2C(C(=O)O)=C(CSc3nnnn3C)CS[C@H]12)c1csc(N)n1` here?
A: inactive

Q: What about the Potency [2] of the same molecule?
A: inactive

Q: What about the Potency [3] of the same molecule?
A: inactive

Q: What about the Potency [4] of the same molecule?
A: inactive

Q: What about the Potency [5] of the same molecule?
A: inactive

Q: What about the activity change, negative = inhibition [6] of the same molecule?
A: -27.5%

Q: Which results are given for `Cc1nc(NS(=O)(=O)c2ccc(N)cc2)nc(C)c1Br`?
A: Potency [1]: inactive; Potency [2]: inactive; Potency [3]: inactive; Potency [4]: inactive; Potency [5]: inactive; activity change, negative = inhibition [6]: -21.5%

Q: Which Potency [1] does the source give for `O=C(O)[C@@H]1C(=CCO)O[C@@H]2CC(=O)N12` here?
A: inactive

Q: What about the Potency [2] of the same molecule?
A: inactive

Q: And the Potency [3]?
A: inactive

Q: What about the Potency [4] of the same molecule?
A: inactive

Q: And the Potency [5]?
A: inactive

Q: And the Potency [6]?
A: inactive

Q: For `CC(C)(S)C(=O)N[C@@H](CS)C(=O)O`, which Potency [1] is on record?
A: inactive

Q: And the Potency [2]?
A: inactive

Q: What about the Potency [3] of the same molecule?
A: inactive

Q: What about the Potency [4] of the same molecule?
A: inactive

Q: What about the Potency [5] of the same molecule?
A: inactive

Q: What about the activity change, negative = inhibition [6] of the same molecule?
A: -16.1%

Q: Which Potency [1] does the source give for `CCCCCCCCCCCCCCCCOc1nc2ccc(C)cc2c(=O)o1` here?
A: inactive

Q: What about the Potency [2] of the same molecule?
A: inactive

Q: And the Potency [3]?
A: inactive

Q: And the Potency [4]?
A: inactive

Q: And the Potency [5]?
A: inactive

Q: What about the activity change, negative = inhibition [6] of the same molecule?
A: -28.4%

Q: What does the source list for `O=C(CCc1ccc(O)cc1)c1c(O)cc(O)cc1O[C@@H]1O[C@H](CO)[C@@H](O)[C@H](O)[C@H]1O`?
A: Potency [1]: inactive; Potency [2]: inactive; Potency [3]: inactive; Potency [4]: inactive; Potency [5]: inactive; activity change, negative = inhibition [6]: 0.14% and -17.3%

Q: With `O[C@@H]1[C@@H](O)[C@@H](O)OC[C@@H]1O` as the molecule, how does the Potency [1] read?
A: inactive

Q: And the Potency [2]?
A: inactive

Q: And the Potency [3]?
A: inactive

Q: What about the Potency [4] of the same molecule?
A: inactive

Q: What about the Potency [5] of the same molecule?
A: inactive

Q: And the activity change, negative = inhibition [6]?
A: -10.9% [at 171 µM]

Q: For `CC1(C)C2CC[C@]3(C)C(C(=O)C=C4[C@@H]5C[C@@](C)(C(=O)O)CC[C@]5(C)CC[C@]43C)[C@@]2(C)CC[C@@H]1O` (some centres not stated), which Potency [1] is on record?
A: inactive

Q: What about the Potency [2] of the same molecule?
A: inactive

Q: What about the Potency [3] of the same molecule?
A: inactive

Q: What about the Potency [4] of the same molecule?
A: inactive

Q: What about the Potency [5] of the same molecule?
A: inactive

Q: And the activity change, negative = inhibition [6]?
A: -28.8%

Q: Which Potency [1] does the source give for `C[C@H](CCC(=O)O)[C@H]1CC[C@H]2[C@@H]3CC[C@@H]4C[C@H](O)CC[C@]4(C)[C@@H]3C[C@H](O)[C@]12C` here?
A: inactive

Q: And the Potency [2]?
A: inactive

Q: What about the Potency [3] of the same molecule?
A: inactive

Q: What about the Potency [4] of the same molecule?
A: inactive

Q: What about the Potency [5] of the same molecule?
A: inactive

Q: And the Potency [6]?
A: inactive

Q: With `CSCC[C@H](N)C(=O)O` as the molecule, how does the Potency [1] read?
A: inactive

Q: What about the Potency [2] of the same molecule?
A: inactive

Q: What about the Potency [3] of the same molecule?
A: inactive

Q: What about the Potency [4] of the same molecule?
A: inactive

Q: What about the Potency [5] of the same molecule?
A: inactive

Q: And the Potency [6]?
A: inactive
